This is a sample that favours compounds with a hit; in the whole collection about 11% have one here.
Pf growth 48h: inhibits P. falciparum growth in the first generation, 48 h; hit rate 5.9% among 310,000; Potency, µM (highest dose often 28.7 µM), usual class: inhibitors; P. falciparum luciferase growth in erythrocytes, 48 h
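Luminescence readout; reporter = integrated firefly luciferase in P. falciparum. RBC culture at 2% hematocrit, 0.1% parasitemia final, 37 C/5% CO2; decreased signal taken as growth inhibition.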
AMA1-RON2 inh: AMA1-RON2 (P. falciparum) interaction inhibition; AlphaScreen AMA1-biotinylated RON2 peptide binding; Potency, µM (series often up to 58.2 µM), most hits filed as inhibitors; hit rate 0.2% among 360,000; AID 720542; note: nearly all actives have a fitted effect of over 45% in size
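AMA1 (3D7) with his tag at 25 nM final met compounds first, then biotinylated RON2 peptide at 25 nM; detection used donor plus acceptor beads, 10 µg/mL apiece, read by AlphaScreen after 30 min at room temperature.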
HCV inh: inhibitors of hepatitis C virus infection | Huh7.5.1 HCVcc-Cre infection, luciferase reporter, 44 h | Potency, µM (series often up to 41.8 µM), usual class: inhibitors | hit rate 3.4% among 340,000 | AID 651820
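1,000 cells/well; 4 h culture; + compound; + HCVcc-Cre (~0.5 moi); 44 h; luciferase substrate, RT 15 min; read 15 sec.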
Pf growth 96h: P. falciparum growth inhibition at 96 hours | Potency, µM (titrated, usually from 28.7 µM), actives largely listed as inhibitors | hit rate 6.9% among 320,000 | P. falciparum luciferase reporter growth, 96 h | AID 504834
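Two parasite generations (96 h, 37 C, 5% CO2) of compound exposure in infected erythrocytes (0.05% parasitemia, 2% hematocrit). Luciferase-reporter P. falciparum; decreased luminescence indicates inhibited growth, aimed at apicoplast-acting delayed death.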
AmpC inh detg: AmpC beta-lactamase inhibition with detergent present. AID 485294. hit rate 0.041% among 370,000. Potency, µM (top dose mostly 114 µM), most hits filed as inhibitors. AmpC hydrolysis of nitrocefin, absorbance 480 nm, 0.01% Triton; note: nearly all actives have a fitted effect of over 25% in size
Target sequence (P00811 whole entry, looked up): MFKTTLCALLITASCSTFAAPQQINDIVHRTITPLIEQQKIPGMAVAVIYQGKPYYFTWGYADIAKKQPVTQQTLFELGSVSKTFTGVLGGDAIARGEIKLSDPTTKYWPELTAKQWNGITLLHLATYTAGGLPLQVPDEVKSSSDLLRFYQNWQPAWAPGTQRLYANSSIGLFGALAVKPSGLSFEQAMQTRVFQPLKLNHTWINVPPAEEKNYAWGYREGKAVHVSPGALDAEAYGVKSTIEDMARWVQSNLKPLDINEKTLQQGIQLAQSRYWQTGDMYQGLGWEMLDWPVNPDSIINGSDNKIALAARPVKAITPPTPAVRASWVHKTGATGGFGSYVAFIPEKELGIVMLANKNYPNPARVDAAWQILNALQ
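AmpC (5.3 nM in the dispensed reagent) in 20 mM phosphate pH 7.0 with 0.01% (detergent screen) or 0.0001% Triton X-100 was preincubated with compounds for 15 min at room temperature. Nitrocefin was then added from an 800 uM solution, and hydrolysis was followed at 480 nm.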
AmpC inh no detg: inhibitors of E. coli AmpC beta-lactamase without detergent. P00811. AmpC nitrocefin hydrolysis, absorbance 480 nm, 0.0001% Triton. Potency, µM (top dose mostly 57.1 µM), usual class: inhibitors. hit rate 0.52% among 330,000. AID 485341; note: nearly all actives have a fitted effect of over 20% in size
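AmpC (5.3 nM in the dispensed reagent) in 20 mM phosphate pH 7.0 with 0.01% (detergent screen) or 0.0001% Triton X-100 was preincubated with compounds for 15 min at room temperature. Nitrocefin was then added from an 800 uM solution, and hydrolysis was followed at 480 nm.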
HCV inh confirm: HCV inhibition, cherry-pick confirmation; shares compounds with HCV inh; HCVcc-Cre infectious virus cell assay, luciferase, inhibition; Potency, µM (titrated, usually from 41.8 µM), most hits filed as inhibitors; hit rate 78% among 640; AID 720575; note: nearly all actives have a fitted effect of over 80% in size
HCV cytotox: counter-screen for HCV inhibitors: host cell cytotoxicity | hit rate 22% among 640 | Potency, µM (top dose mostly 41.8 µM), most hits filed as inhibitors | shares compounds with HCV inh | HCV host cell line cytotoxicity counterscreen;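 note: 44 h compound exposure; nearly all actives have a fitted effect of over 55% in size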
A number is an active result; n = inactive; u = inconclusive; x = not tested or not shown; [ ] = remark or other dose. Calls come from the whole dose curve; as a rule, active = well fitted curve in the direction sought with a large enough effect; inconclusive = small, poorly fitted or top-dose-only effect, or another doubt; inactive = no such curve, though single readings can be large; an effect the other way counts as inactive or inconclusive.

SMILES	Pf growth 48h	AMA1-RON2 inh	HCV inh	Pf growth 96h	AmpC inh detg	AmpC inh no detg	HCV inh confirm	HCV cytotox
COc1ccc(NC(=S)NC(NC(=O)c2ccc(Cl)cc2Cl)C(Cl)(Cl)Cl)c([N+](=O)[O-])c1 (stereo not drawn)	x	n	u	n	u	u	x	x
Cc1c(C)n(Cc2ccccc2)c2ccc(C(=O)NCCc3ccccc3Cl)cc12	x	x	x	x	n	x	x	x
O=S(=O)(c1ccccc1)c1nc(-c2ccco2)oc1NCc1ccco1	u	n	n	x	u	n	x	x
COc1ccc(C[C@H]2NC[C@H](O)[C@H]2OC(C)=O)cc1	x	n	u	x	x	x	7µM	n
CCCC12CN3CC(CCC)(CN(C1)C3c1c[nH]c3ccccc13)C2=O (stereo not drawn)	x	x	x	x	n	x	x	x
Oc1ccccc1NCC(O)Cn1ccc2ccccc21 (stereo not drawn)	u	u	u	n	u	n	x	x
COc1ccc(S(=O)(=O)NCC(c2cccs2)N2CCc3ccccc3C2)cc1 (stereo not drawn)	n	n	n	n	n	n	x	x
COc1cc(OC)c(NC(=O)Nc2c(C)n(C)n(-c3ccccc3)c2=O)cc1Cl	x	x	x	x	n	x	x	x
COc1cc(Cl)c(C)cc1NC(=O)CSc1cc(Cl)ccc1Cl	n	n	u	u	u	n	11µM	n
COc1ccc(C(C(=O)NC2CCCCC2)N(Cc2ccco2)C(=O)CNC(=O)c2ccco2)cc1 (stereo not drawn)	x	n	n	x	x	x	x	x
C=C(C)Cc1c(C)c(C#N)c2nc3ccccc3n2c1N1CCCCC1	x	n	u	u	n	n	14µM	n
CCCn1c(=NC(=O)c2ccco2)c(C(=O)OCC)cc2c(=O)n3ccccc3nc21	n	n	u	n	n	n	u	n
C=C(c1ccccc1Cl)[n+]1ccccc1	2.9µM	n	4.5µM	1.7µM	n	n	7µM	25µM
COc1cccc(/C=N/N2CCN(c3ccccc3OC)CC2)c1	n	u	n	n	n	n	x	x
CC(=O)Nc1ccc(OCC(O)Cn2c3ccccc3c3ccccc32)cc1 (stereo not drawn)	u	u	u	n	n	n	x	x
CCOC(=O)c1cc2n(c1/N=C/N(C)C)-c1ccccc1C2=O	x	n	u	u	n	n	u	n
CC(C)(O)C#Cc1ccc([C@@H]2C[C@H]3CN(c4ccccc4)C(=O)[C@]34CCCN24)s1	u	u	u	n	n	n	7µM	n
COc1cc2c(cc1O)C[C@H]1c3c(cc(O)c(OC)c3-2)CCN1C	u	n	u	u	n	n	x	x
CCN1CCN(Cc2c(O)ccc3c(C)c(-c4ccccc4)c(=O)oc23)CC1	x	x	x	x	n	x	x	x
CCOc1ccc(CN2C(=O)c3ccccc3Sc3ccc(C(=O)NCc4ccco4)cc32)cc1	x	x	x	x	n	x	x	x
Cc1cc(SCC(=O)c2ccccc2)n2ncc(-c3ccccc3)c2n1	n	n	u	n	n	n	u	n
C#CCN1C=CC(=O)[C@@H](OC(=O)Nc2ccc(Cl)cc2)[C@H]1c1ccccc1Br	x	n	8.9µM	x	x	x	u	n
CC(CCc1ccccc1)NCc1ccncc1 (stereo not drawn)	n	n	n	n	u	n	x	x
CC(C)CCNC(=O)C1CCN(C(=O)c2cc3sccc3n2Cc2ccc(Cl)cc2)CC1	x	x	x	x	n	x	x	x
Cc1cc(/C=C2\SC(=S)N(C)C2=O)c(C)n1-c1cccc(O)c1	n	n	4.5µM	n	n	n	25µM	25µM
SMILES	Pf growth 48h	AMA1-RON2 inh	HCV inh	Pf growth 96h	AmpC inh detg	AmpC inh no detg	HCV inh confirm	HCV cytotox
O=S(=O)(c1ccccc1)c1nnn2c1nc(NC1CCN(Cc3ccccc3)CC1)c1ccccc12	u	n	8.9µM	u	u	n	14µM	n
CNc1nc2cc([N+](=O)[O-])c([N+](=O)[O-])cc2nc1NC	u	n	u	n	n	n	20µM	u
Cc1ccc(Cn2ncc3c(N4CCN(CCc5ccccc5)CC4)ncnc32)cc1	6.6µM	n	5µM	u	n	n	11µM	25µM
O=C(C1CCC(Cn2c(=O)[nH]c3ccccc3c2=O)CC1)N1CCN(c2ccccc2)CC1 (stereo not drawn)	n	n	n[8.37 µM]	u	n	n	x	x
CCOc1ccc(-c2nc(C(N)=O)c3c(n2)n(-c2ccc4c(c2)OCO4)c(=O)n3CC)cc1	x	x	x	x	n	x	x	x
C/C(=N\NC(N)=S)C1=CCC2C3CC[C@H]4CC(O)CC[C@]4(C)C3CC[C@]12C (stereo partly drawn)	x	n	u	12µM	n	n	7.9µM	n
CC1(c2ccc3ccccc3c2)NC(=O)N(CC(=O)N2CCN(Cc3ccccc3)CC2)C1=O (stereo not drawn)	u	n	3.2µM	u	n	n	0.89µM	3.1µM
COCCCn1c(SCc2ccccc2)nc2cc(OC)c(OC)cc2c1=N	13µM	n	u	u	n	n	14µM	n
Cc1cccc(CN2CCN(CC(=O)NCCCN3CCN(c4ccc(F)cc4)CC3)C2=O)c1	u	n	5.6µM	x	n	n	22µM	u
COc1cc(OC)c2c(-c3cccc(-c4ccc(NC(C)=O)cc4)c3)cc(=O)oc2c1	x	n	u	x	x	n	x	x
Cc1cccc[n+]1CCCCCCCCCC[n+]1ccccc1C	u	n	u	n	n	n	x	x
COc1cc(OC)c(NC(=O)c2cccc(F)c2)cc1Cl	n	n	u	n	n	n	u	n
CCOC(=O)N1CCC(NC(=O)c2cnn(-c3ccc(C)cc3)c2-n2cccc2)CC1	x	x	x	x	n	x	x	x
Cc1cc(C)c2cc(C(=O)N3CCc4ccccc4C3)[nH]c2c1	n	n	u	n	n	n	u	n
COc1ccccc1CNC(=O)Cc1csc(NC(=O)Nc2ccccc2OC)n1	u	n	u	13µM	n	n	18µM	n
CC(C)NC(=O)NC(=O)CSc1nnc(COc2ccccc2Cl)o1	n	n	n	n	n	n	x	x
Cn1c(=O)c2c(nc(SCC(=O)NCc3ccc4c(c3)OCO4)n2Cc2ccc(Cl)cc2)n(C)c1=O	9.3µM	n	2.5µM	n	n	n	3.5µM	n
COc1cc(OC)c(NC(=O)Nc2ccc(OC)c(OC)c2)cc1Cl	n	n	2.5µM	n	n	n	n	n
Cc1cccc(C(=O)NCC(=O)N2CCN(S(=O)(=O)/C=C/c3ccccc3)CC2)c1	u	n	n	n	n	n	x	x
CCCCCNC(=O)c1cn(CC)c2cc(N3CCN(C)CC3)c(F)cc2c1=O	u	n	u	15µM	n	n	14µM	n
COc1cc(NS(=O)(=O)c2ccc3c(c2)CC(C)N3C(=O)C2CCC2)cc(OC)c1OC (stereo not drawn)	x	x	x	x	n	x	x	x
CCOC(=O)N1CCC(NC(=O)CCc2c(C)nc3c(c(C)nn3C(C)(C)C)c2C)CC1	12µM	n	5.6µM	n	n	n	13µM	u
